Screening results: PubChem, National Center for Advancing Translational Sciences (NCATS)
Hits are enriched below; roughly 8.3% of the tested compounds scored in any of these assays.
HCMV inh: human cytomegalovirus inhibition. HFF cells, HCMV-luciferase reporter, 72 h; active compounds read low. activity change, negative = inhibition, % at 57.5 µM. 4.5% of 410,000 active; in the data active = activity change below about -60%; inconclusive = no clear call, values can overlap the other calls; inactive = above about -39%
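Screen run at 2 compound doses on HFFs infected with reporter HCMV, MOI 1 PFU/cell. Luciferase activity from cell lysates at 72 h post infection gave inhibition relative to buffer-only and Salinomycin wells.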
HCV inhibitor: blocks hepatitis C virus; Huh7.5.1 HCVcc-Cre infection, luciferase reporter, 44 h; Potency, µM (top dose mostly 41.8 µM), for inactives: at the highest dose activity change, negative = inhibition, actives largely listed as inhibitors; 3.4% of 340,000 active; AID 651820; note: potency is the fitted concentration of half-maximal effect
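HCVcc-Cre virus at an moi near 0.5 was added right after compound to cells cultured 4 h from seeding (1,000 cells/well). Luciferase activity was determined 44 h later, 15 min after substrate addition at RT.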
LASV entry inh: inhibitors of Lassa virus binding or cell entry | Lassa virus pseudotype entry inhibition, cell reporter | Potency, µM (doses to about 37.9 µM), for inactives: at the highest dose activity change, negative = inhibition, usual class: inhibitors | 1.2% of 300,000 active | AID 540256; calls by dose curve; tested in HEK293 cells; note: potency is the fitted concentration of half-maximal effect; nearly all actives have a fitted effect of over 50% in size
Giardia FBPA inh: Giardia lamblia aldolase inhibition. purified Giardia FBPA. Potency, µM (top dose mostly 59.6 µM), inactives show at the top dose activity, negative = inhibition, actives largely listed as inhibitors. 0.71% of 290,000 active. AID 2451; note: potency is the fitted concentration of half-maximal effect; nearly all actives have a fitted effect of over 55% in size
Target sequence (A8B2U2 whole entry, looked up): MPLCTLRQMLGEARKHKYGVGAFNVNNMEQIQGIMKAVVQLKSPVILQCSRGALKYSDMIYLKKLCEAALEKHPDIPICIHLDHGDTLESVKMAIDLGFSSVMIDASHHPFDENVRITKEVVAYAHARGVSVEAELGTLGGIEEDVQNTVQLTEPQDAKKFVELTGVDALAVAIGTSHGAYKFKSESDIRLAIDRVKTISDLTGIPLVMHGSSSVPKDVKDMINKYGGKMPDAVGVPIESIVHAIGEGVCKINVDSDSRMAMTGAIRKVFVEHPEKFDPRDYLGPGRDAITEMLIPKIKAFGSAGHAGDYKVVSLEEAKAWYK
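40 nM FBPA preincubated 10 min at RT with compound (up to 57.5 uM final), then substrate plus GAPDH/TPI/NAD/arsenate coupling and diaphorase/resazurin added. Fluorescence read after 20 min at RT, 525/598 nm.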
MARV entry inh: Marburg virus entry inhibition. 1.8% of 300,000 active. Marburg virus pseudotyped entry inhibition, cell reporter. AID 540276. Potency, µM (doses to about 37.8 µM), for inactives: top-dose activity change, negative = inhibition, usual class: inhibitors; calls by dose curve; tested in HEK293 cells; note: potency is the fitted concentration of half-maximal effect
FMDV inh: blocks foot and mouth disease virus; FMDV antiviral cell-based qHTS; Potency, µM (series often up to 57.9 µM), for the others: at the highest dose activity change, negative = inhibition, actives largely listed as inhibitors; 1.2% of 410,000 active; AID 1159524; calls by dose curve; tested in HEK293T cells; note: read-out not given here; potency is the fitted concentration of half-maximal effect; nearly all actives have a fitted effect of over 45% in size
The depositor's hits bear a star; ? = inconclusive; nt = not tested or not shown; ! = not confirmed by another sample; [ ] = remark or other dose. Unless noted, calls come from the whole dose curve; as a rule, active = well fitted curve in the direction sought with a large enough effect; inconclusive = small, poorly fitted or top-dose-only effect, or another doubt; inactive = no such curve, though single readings can be large; an effect the other way counts as inactive or inconclusive. % is set by controls: 0 for no effect and ±100 for the full control effect.

SMILES | HCMV inh | HCV inhibitor | LASV entry inh | Giardia FBPA inh | MARV entry inh | FMDV inh
c1ccc(-c2cc(-c3nc4ccccc4[nH]3)c3ccccc3n2)cc1 | -94.2* | ? | ? | -11.7% | ? | ?
CCOC(=O)CNC(=O)Cn1cnc2c(nnn2-c2ccc(F)cc2)c1=O | -27.0 | 6.9% | 1.1% | 12.2% | ? | -9.6%
COc1ccc(C(=O)NNC(=S)NC(=O)c2ccc(OC)cc2)cc1 | -92.2* | -14.3% | nt | ? | nt | -11.2%
COC(=O)CCC(=O)OC1(C)C(=O)C=C2C=C(C3CC3)N(Cc3ccc(OC)cc3)C=C2C1=O (centres undefined) | 4.2 | 3.55µM* | nt | ? | 9.3%[14.2 µM] | -14.7%
O=C(Nc1ccccc1)Nc1ncc([N+](=O)[O-])s1 | -98.2* | ? | 7.08µM* | -3.5% | ? | 10µM*
CN1CCN(Cc2cc(Cl)c3cccnc3c2OC(=O)c2cccs2)CC1 | ? | ? | -21.8% | 0.6% | ? | -19.3%
CC(=O)c1ccccc1NC(=O)c1ccc2c(c1)NC(=O)C(C)S2 (centres undefined) | -16.1 | 11.2µM* | -32.7% | nt | ? | -6.8%
COc1ccccc1Nc1nc(-c2cccc([N+](=O)[O-])c2)cs1 | 5.9 | ? | nt | -15.3% | nt | 43.1%
COc1ccc2c(C)nc(Nc3nc(-c4ccccc4)cc(=O)[nH]3)nc2c1 | -93.3* | 5.62µM* | 4.61µM* | -0.4% | ? | -7.9%
Cn1c(=O)c(C(=O)CCl)c(N)n(Cc2ccccc2)c1=O | 25.6 | ? | -8.2% | -1.1% | -15.8% | ?
CN(C(=O)c1ccco1)c1nnc(C23CC4CC(CC(C4)C2)C3)s1 | -1.1 | ? | 13.0% | -4.2% | ? | 18.9%
CC1(C(=O)NCc2ccccc2Br)CCN1Cc1c(F)cccc1F (centres undefined) | -61.1* | nt | nt | nt | nt | -17.4%
COc1ccc(NC(=O)c2ccc3c(=O)n4nc(Nc5cc(C)ccc5C)sc4nc3c2)cc1 | ? | nt | 20.7%[46.1 µM] | nt | nt | -8.6%
COc1ccc(COn2nnc3ccc(S(=O)(=O)N4CCOCC4)cc32)cc1F | -27.3 | 10µM* | 7.5% | nt | 4.9%[46.1 µM] | -10.0%
COc1cccc([C@@H]2Oc3ccc(OC)cc3[C@H](O)[C@@H]2O)c1 | nt | nt | nt | nt | -6.9%[14.2 µM] | nt
CCC(=O)N(CCCN(C)C)c1nc(-c2cc(OC)ccc2OC)cs1 | -8.4 | 5.62µM* | 8.6% | -8.4% | ? | -2.7%
c1ccc(-c2nnc(-c3ccccc3)c(-c3c[nH]c4ccccc34)n2)cc1 | 10.2 | -17.5% | 0.1% | -2.0% | 0.4% | -18.1%
CCc1c(C)sc2c1CCN(C(=O)Nc1ccccc1C(=O)OC)C2c1ccc(F)cc1 (centres undefined) | -1.0 | nt | 2.2%[46.1 µM] | nt | nt | -29.5%
O=C(O)c1ccccc1OCCOc1ccccc1 | -1.9 | 0.2% | 4.3% | 14.0% | 8.8% | 5.4%
Cc1cc(N/N=C/c2ccccc2)nc(N2CCOCC2)n1 | 18.6 | ? | 6.2% | -3.4% | 1.58µM* | 8.8%
COC(=O)c1c(NC(=O)c2ccc(S(=O)(=O)N3CCCC(C)C3)cc2)sc2c1CCN(C(C)C)C2 (centres undefined) | -30.2 | nt | 17.2%[46.1 µM] | nt | nt | -3.3%
C#CCN(C[C@@H]1[C@@H](OC(=O)NCCCCCC)[C@@H](OC(=O)NCCCCCC)Cn2c(=O)ccc(=O)n21)S(=O)(=O)c1ccc(C)cc1 | -103.6* | nt | nt | nt | nt | 12.6µM*
COn1c2c(c3c4nonc4ccc31)CCCC2 | -25.1 | ? | ? | ? | 1.6% | nt
CC(C)CCn1c(=O)c2sccc2n2c(CCCC(=O)NCCc3ccccc3)nnc12 | -12.6 | nt | -24.6%[46.1 µM] | nt | nt | 8.1%
COC(=O)c1c(Cl)c2n3ccccc3c(C)c(-c3ccccc3)c-2c1C(=O)OC | 89.6 | 12.6µM* | -25.9% | -21.7% | ? | ?
SMILES | HCMV inh | HCV inhibitor | LASV entry inh | Giardia FBPA inh | MARV entry inh | FMDV inh
CC(C)(C)c1cccc(/C=N\O)c1O | nt | nt | nt | nt | -0.4% | nt
Cc1ccc(NC(=O)c2oc3ccccc3c2NC(=O)C2CCCCC2)cc1 | -11.4 | nt | -0.8%[46.1 µM] | nt | 7.2%[46.1 µM] | 0.0%
COc1cccc(C(=O)Nc2nc(-c3ccc(S(=O)(=O)N4CCOCC4)cc3)cs2)c1 | -87.5* | 10µM*! | 11.2µM* | 1.9% | ? | ?
N#Cc1c(N)n(-c2cccc(Cl)c2)c2nc3ccccc3nc12 | -2.4 | nt | -3.4%[46.1 µM] | nt | 8.9%[46.1 µM] | -26.0%
Cc1ccc(C(=O)Nc2ccc(F)cc2)cc1S(=O)(=O)N1CCCCCC1 | -100.9* | nt | ? | nt | nt | -26.1%
CCOC(=O)c1ccc(NC(=O)c2cc3c(n(-c4ccc(C)cc4)c2=O)CC(C)(C)CC3=O)cc1 | -7.4 | nt | -6.6%[46.1 µM] | nt | 4.4%[46.1 µM] | ?
Cc1ccc(CC(=O)N2CCN(c3ccc([N+](=O)[O-])cc3)CC2)cc1 | -21.3 | ? | -5.0%[46.1 µM] | -8.3% | ? | -27.4%
CC(C)c1nc2oc3c(NCc4cccnc4)ncnc3c2c2c1CCC2 | -10.9 | 7.08µM* | ? | -1.2% | -13.6% | 10.1%
O=C(Nc1cccc(S(=O)(=O)N2CCOCC2)c1)c1cn(-c2ccccc2)nc1-c1ccccc1 | -64.2* | 15.5% | ? | -9.3% | ? | 26.0%
O=c1c2ccccc2c(-c2ccc(Cl)cc2)nn1-c1ccccc1 | -63.4* | ? | -2.0% | 5.0% | -2.2% | -27.6%
COc1ccc(-c2cc(-c3c(O)c(OC)c4occc4c3OC)[nH]n2)cc1 | 112.8 | 31.6µM* | -8.2% | -5.1% | ? | 2.8%
CN(C)Cc1csc(NC(=O)Nc2ccccc2-c2ccccc2)n1 | -10.2 | nt | nt | nt | nt | -12.8%
Cc1ccccc1C1(CC(=O)N2CC3(C)CC2CC(C)(C)C3)CC(=O)N(Cc2cccnc2)C1=O (centres undefined) | nt | nt | nt | nt | nt | 12.2%
C[C@H]1CCC[C@]2(C)C[C@H]3OC(=O)C(CN4CCCCCC4)[C@H]3C=C12 (some centres undefined) | ? | ? | nt | 2.4% | nt | 22.4µM*
Cc1cccc(-n2cnc3cc(C(=O)NC4CCCCCC4)ccc32)c1 | -29.7 | nt | ? | nt | nt | 3.1%
Cc1cc(C(=O)Cn2nc(C(=O)O)c3ccccc3c2=O)c(C)n1CC(F)(F)F | 83.1 | -15.9% | 10.4% | 3.3% | ? | 45.2%
C[C@@H]1CN([C@@H](C)CO)C(=O)CCCn2cc(nn2)CO[C@H]1CN(C)C(=O)Nc1cccc(F)c1 | -17.3 | nt | nt | nt | nt | nt
COc1cccc(N(C(=O)c2cccs2)c2nc3ccccc3s2)c1 | -101.5* | ? | ? | -8.9% | -10.8% | 23.4%
COc1ccccc1NS(=O)(=O)c1cccc(NS(=O)(=O)c2cc(C(=O)O)ccc2OC)c1 | -101.8* | 6.0% | 13.8% | nt | -10.8% | -5.4%
CCOCCCN(Cc1ccco1)C(=O)c1cc2c(=O)[nH]c3ccc(C)cc3c2s1 | -63.1*! | ? | nt | 1.0% | ? | -15.4%
Cc1ccc(NC(=O)c2nn(C34CC5CC(CC(C5)C3)C4)cc2[N+](=O)[O-])cc1 | -75.6* | ? | -18.4% | 10.6% | ? | 56.7%
